Experimental data taken from PubChem BioAssay (NCATS).
Inconclusive results are not listed. Where a call stands in place of a potency, no number is given. Unmarked numbers belong to inactive results. The source made the active and inactive calls. Calls come from the whole dose curve; as a rule, active = well fitted curve in the direction sought with a large enough effect; inconclusive = small, poorly fitted or top-dose-only effect, or another doubt; inactive = no such curve, though single readings can be large; an effect the other way counts as inactive or inconclusive.

Assays:
[1] = system: CRL-7250; assay: Cytotoxic Profiling of Annotated Libraries Using Quantitative High-Throughput Screening (AID 1296008); settings: Five cell lines viability, CellTiter-Glo ATP luminescence, 48-72 h; max response: active compounds read low; note: nearly all actives have a fitted effect of over 60% in size; note: potency is the fitted concentration of half-maximal effect
In short: (§1)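 Cells exposed to compounds for 48 or 72 hr at 37 degrees Celsius. Viability read as ATP-coupled luminescence with CellTiter-Glo after 10 min at room temperature.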

[2] = system: HEK293; assay: as above; settings: Five cell lines viability, CellTiter-Glo ATP luminescence, 48-72 h; max response: active compounds read low
In short: as §1

[3] = system: HaCat; assay: as above; settings: Five cell lines viability, CellTiter-Glo ATP luminescence, 48-72 h; max response: active compounds read low
In short: as §1

[4] = system: KB-3-1; assay: as above; settings: Five cell lines viability, CellTiter-Glo ATP luminescence, 48-72 h; max response: active compounds read low
In short: as §1

[5] = system: NIH3T3; assay: as above; settings: Five cell lines viability, CellTiter-Glo ATP luminescence, 48-72 h; max response: active compounds read low
In short: as §1

[6] = system: HACAT; assay: qHTS assay to identify novel small-molecules to repurpose for Merkel cell carcinoma treatment (AID 1296009); settings: MCC and control cell lines, CellTiter-Glo viability, 72 h; at 44.8 µM (top of the series) unless noted; note: nearly all actives have a fitted effect of over 60% in size
In short: (§2)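 Cells were treated for 72 hr at 37 degree celsius with compounds in 8- or 11-point dose response. Viability was read by CellTiter-Glo luminescence, normalized to no-cell (cytotoxicity) and DMSO controls.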

[7] = system: NIH3T3; assay: as above; settings: MCC and control cell lines, CellTiter-Glo viability, 72 h; at 44.8 µM (top of the series) unless noted
In short: as §2

[8] = system: C33A; assay: Primary qHTS to identify gynecologic anti-cancer compounds using libraries of approved drugs and bioactive compounds (AID 1345084); settings: Gynecologic cancer cell panel viability, ATPlite luminescence, 48 h; series mostly up to 57.5 µM; note: nearly all actives have a fitted effect of over 55% in size
In short: (§3)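 Cells, 1,000 per well, plated 16 h, then exposed 48 h at 37 C to compounds. Viability by ATPlite luminescence after 15 min at room temperature.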

[9] = system: CAOV3; assay: as above; settings: Gynecologic cancer cell panel viability, ATPlite luminescence, 48 h; series mostly up to 57.5 µM
In short: as §3

[10] = system: CASKI; assay: as above; settings: Gynecologic cancer cell panel viability, ATPlite luminescence, 48 h; series mostly up to 57.5 µM
In short: as §3

[11] = system: Es-2; assay: as above; settings: Gynecologic cancer cell panel viability, ATPlite luminescence, 48 h; series mostly up to 57.5 µM
In short: as §3

[12] = system: HeLa; assay: as above; settings: Gynecologic cancer cell panel viability, ATPlite luminescence, 48 h; series mostly up to 57.5 µM
In short: as §3

[13] = system: Hek293T; assay: as above; settings: Gynecologic cancer cell panel viability, ATPlite luminescence, 48 h, control line for the selectivity index; series mostly up to 57.5 µM
In short: as §3

[14] = system: JEG-3; assay: as above; settings: Gynecologic cancer cell panel viability, ATPlite luminescence, 48 h; series mostly up to 57.5 µM
In short: as §3

## O=C(O)CCc1cccc(O)c1O[C@@H]1O[C@H](CO)[C@@H](O)[C@H](O)[C@H]1O
[1]
  max response: 3.73%
[2]
  max response: -3.2%
[3]
  outcome: inactive
[4]
  max response: 8.15%
[5]
  outcome: inactive
[6]
  outcome: inactive
[7]
  outcome: inactive
[8]
  Potency: inactive
[9]
  Potency: inactive
[10]
  outcome: inactive
[11]
  Potency: inactive
[12]
  Potency: inactive
[13]
  Potency: inactive
[14]
  Potency: inactive

## CN(C)CCC[C@]1(c2ccc(F)cc2)OCc2cc(C#N)ccc21
[1]
  max response: 1.86%
[2]
  max response: -1.92%
[3]
  outcome: inactive
[4]
  max response: -2.48%
[5]
  outcome: inactive
[6]
  outcome: inactive
[7]
  outcome: inactive
[8]
  Potency: inactive
[9]
  Potency: inactive
[10]
  outcome: inactive
[11]
  Potency: inactive
[12]
  Potency: inactive
[13]
  Potency: inactive
[14]
  Potency: inactive

## COc1cc(O)c2c(c1Cl)CC(C)OC2=O (stereo not given)
[1]
  outcome: inactive
[2]
  max response: -0.0766%
[3]
  outcome: inactive
[4]
  max response: 3.15%
[5]
  outcome: inactive
[6]
  outcome: inactive
[7]
  outcome: inactive
[8]
  Potency: inactive
[9]
  Potency: inactive
[10]
  outcome: inactive
[11]
  Potency: inactive
[12]
  Potency: inactive
[13]
  Potency: inactive
[14]
  Potency: inactive

## O=C(O)CCc1c(C(=O)O)[nH]c2cc(Cl)cc(Cl)c12
[1]
  max response: -1.79%
[2]
  max response: -7.05%
[3]
  outcome: inactive
[4]
  outcome: inactive
[5]
  outcome: inactive
[6]
  outcome: inactive [at 17.4 µM]
[7]
  outcome: inactive [at 17.4 µM]
[8]
  Potency: inactive
[9]
  Potency: inactive
[10]
  outcome: inactive
[11]
  Potency: inactive
[12]
  Potency: inactive
[13]
  Potency: inactive
[14]
  Potency: inactive

## Cc1ccc(C)c(S(=O)(=O)n2cnc3ccccc32)c1
[1]
  max response: -12.1%
[2]
  max response: -10.9%
[3]
  outcome: inactive
[4]
  outcome: inactive
[5]
  outcome: inactive
[6]
  outcome: inactive
[7]
  outcome: inactive
[8]
  Potency: inactive
[9]
  Potency: inactive
[10]
  outcome: inactive
[11]
  Potency: inactive
[12]
  Potency: inactive
[13]
  Potency: inactive
[14]
  Potency: inactive

## COc1cc(CO)cc(OC)c1O[C@@H]1O[C@H](CO)[C@@H](O)[C@H](O)[C@H]1O
[1]
  max response: -11.4%
[2]
  max response: -2.97%
[3]
  outcome: inactive
[4]
  max response: 4.69%
[5]
  outcome: inactive
[6]
  outcome: inactive
[7]
  outcome: inactive
[8]
  Potency: inactive
[9]
  Potency: inactive
[10]
  outcome: inactive
[11]
  Potency: inactive
[12]
  Potency: inactive
[13]
  Potency: inactive
[14]
  Potency: inactive

## COC(=O)C1=CO[C@@H](O[C@@H]2O[C@H](CO)[C@@H](O)[C@H](O)[C@H]2O)[C@H]2[C@@H]1C=C[C@]21C=C([C@H](C)OC(=O)/C=C/c2ccc(O[C@@H]3O[C@H](CO)[C@@H](O)[C@H](O)[C@H]3O)cc2)C(=O)O1
[1]
  max response: -2.8%
[2]
  max response: 4.82%
[3]
  outcome: inactive
[4]
  max response: 9.99%
[5]
  outcome: inactive
[6]
  outcome: inactive [at 17.4 µM]
[7]
  outcome: inactive [at 17.4 µM]
[8]
  Potency: inactive
[9]
  Potency: inactive
[10]
  outcome: inactive
[11]
  Potency: inactive
[12]
  Potency: inactive
[13]
  Potency: inactive
[14]
  Potency: inactive

## C=C1[C@@H]2CC[C@@]3(C)[C@H](c4ccoc4)OC(=O)C[C@]13O[C@H]1CC(=O)C(C)(C)[C@H](C(O)C(=O)OC)[C@]12C (stereo not given in full)
[1]
  max response: -0.794%
[2]
  max response: -5.89%
[3]
  outcome: inactive
[4]
  outcome: inactive
[5]
  outcome: inactive
[6]
  outcome: inactive [at 17.4 µM]
[7]
  outcome: inactive [at 17.4 µM]
[8]
  Potency: inactive
[9]
  Potency: inactive
[10]
  outcome: inactive
[11]
  Potency: inactive
[12]
  Potency: inactive
[13]
  Potency: inactive
[14]
  Potency: inactive

## C=C[C@]1(C)C[C@@H](OC(=O)CSC2C[C@H]3CC[C@@H](C2)N3C)[C@]2(C)[C@H](C)CC[C@]3(CCC(=O)[C@H]32)[C@@H](C)[C@@H]1O (stereo not given in full)
[1]
  max response: -0.484%
[2]
  Potency: 1460 nM (active)
[3]
  outcome: inactive
[4]
  max response: -17.7%
[5]
  outcome: inactive
[6]
  outcome: inactive
[7]
  outcome: inactive
[8]
  Potency: inactive
[9]
  Potency: inactive
[10]
  outcome: inactive
[11]
  Potency: inactive
[12]
  Potency: inactive
[13]
  Potency: inactive
[14]
  Potency: inactive

## CC1(C)[C@H]2C[C@H](C/C=C\CCCC(=O)O)[C@@H](NC(=O)c3csc4ccc(O)cc34)[C@@H]1C2
[1]
  max response: -1.76%
[2]
  max response: 4.16%
[3]
  outcome: inactive
[4]
  outcome: inactive
[5]
  outcome: inactive
[6]
  outcome: inactive
[7]
  outcome: inactive
[8]
  Potency: inactive
[9]
  Potency: inactive
[10]
  outcome: inactive
[11]
  Potency: inactive
[12]
  Potency: inactive
[13]
  Potency: inactive
[14]
  Potency: inactive
